32 molecules from PubChem BioAssay AID1523 (The Scripps Research Institute Molecular Screening Center, 2009) can be followed below.

Some of the results follow. Activity calls are given as the source filed them. Rule as the data show it: active = activation above about 12%; inactive = the rest. Non-standard residues stand in square brackets, D forms with d. Residues, ends and D or L forms follow the SMILES beside them. ξ: configuration not given here. ξM = CSCCC(N)C(=O)O

The target of this experiment is Sphingosine 1-phosphate receptor 4 (Homo sapiens) (UniProt O95977). Put plainly: activators of human S1P4 signalling – cell-based, high throughput, confirmation (AID 1523).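 Also: 0% = vehicle and 100% = full reference agonist response.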 The following applies: S1P4 agonist cell-based reporter assay; at 4.98 µM; active compounds read high.
Sequence of Sphingosine 1-phosphate receptor 4 (Homo sapiens) (O95977 whole entry, looked up): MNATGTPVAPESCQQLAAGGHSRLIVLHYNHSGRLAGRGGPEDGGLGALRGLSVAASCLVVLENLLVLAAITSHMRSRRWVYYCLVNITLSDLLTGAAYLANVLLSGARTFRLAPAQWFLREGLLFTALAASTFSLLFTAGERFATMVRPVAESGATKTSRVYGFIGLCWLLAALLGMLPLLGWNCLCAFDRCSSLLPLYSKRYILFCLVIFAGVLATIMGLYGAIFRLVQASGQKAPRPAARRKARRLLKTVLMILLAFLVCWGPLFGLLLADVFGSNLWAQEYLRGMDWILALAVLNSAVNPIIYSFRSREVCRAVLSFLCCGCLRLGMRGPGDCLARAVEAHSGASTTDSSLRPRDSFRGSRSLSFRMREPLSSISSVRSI
In the case of `CC(=O)Nc1ccccc1NC(=O)c1cc(C)cc(C)c1`, the activation was -2.02% (inactive).
Take `CC(Oc1ccc(Br)cc1Br)C(=O)NC1CCCC1` (configuration not stated): the activation is -1.69% (inactive).
Regarding `COC(=O)CNC(=O)C(CCSC)NC(C)=O` (configuration not stated) (Ac-[ξM]-Gly-OMe), the activation was -1.87% (inactive).
To `Cc1cc(C)nc(N(C#N)CC(=O)Nc2ccccc2)n1` belongs -0.69% (inactive); to `O=C(COC(=O)Cc1ccc(F)cc1)Nc1cc(S(=O)(=O)N2CCOCC2)ccc1N1CCCC1`, -0.73% (inactive); to `CC(=O)Nc1ccc(SCC(=O)Nc2ccccc2Oc2ccccc2)cc1`, -3.24% (inactive).
With `COc1ccc(C2CC(c3cccs3)=NN2c2ccc(F)cc2)cc1OC` (configuration not stated), the activation is 10.7% (inactive).
The figure for `Cc1ccc(NC(=O)Nc2ccccc2)c(Br)c1` is -1.05% (inactive); for `COc1ccc(N2C(=O)C(Cc3ccccc3)NC2=S)cc1` (configuration not stated) it is -1.44% (inactive).
Regarding `CCCCCNC(=O)c1cccnc1SCC(=O)Nc1ccccc1OC`, the activation was -2.09% (inactive).
The figure for `CCC(C)NC(=O)C1c2ccccc2Oc2ccccc21` (configuration not stated) is 0.12% (inactive); for `N/C(=N\OC(=O)Cc1ccc([N+](=O)[O-])cc1)c1ccccn1` it is -3.04% (inactive); for `COc1ccc(C2CC(c3cccs3)=NN2c2ccccc2)cc1` (configuration not stated) it is 23.1% (active).
The figure for `O=[N+]([O-])c1cccc(Nc2c3ccccc3nc3ccccc23)c1` is 6.3% (inactive); for `Cc1noc(C)c1COC(=O)COc1ccc(-c2ccccc2)cc1` it is -2.48% (inactive).
To `Cc1cc(NC(=O)c2cc(-c3cccs3)on2)nn1Cc1ccc(Cl)cc1` belongs -0.63% (inactive); to `COc1ccc(-n2c(C)cc(C(=O)CN3C(=O)NC4(CCc5ccccc54)C3=O)c2C)cc1` (configuration not stated), -1.26% (inactive).
Regarding `O=C(CSc1nncn1-c1cccnc1)N1CCOCC1`, the activation is -1.73% (inactive).
`CCC(=O)/C(=C(/O)c1ccccc1)c1nc2ccccc2[nH]1`: the activation was -1.45% (inactive).
With `O=C(COC(=O)c1cc([N+](=O)[O-])ccc1NCc1ccccc1)NC1CCCCC1`, the activation was -2.43% (inactive).
In the case of `COC(=O)[C@@H]1CC[C@H](C)[C@@H](c2ccc(C)cc2)N1C(=O)c1ccc(/C=N/O[C@H](C)c2cn([C@@H]3COC[C@H]3O)nn2)cc1`, the activation was -1.25% (inactive).
In the case of `Cc1cc(C)c(C#N)c(SCC(=O)NN2CC(=O)N(c3ccccc3F)CC2=O)n1`, the activation is -0.87% (inactive).
For `CC(C)C(c1nnnn1C(C)(C)C)N1CCN(Cc2cccnc2)CC1` (configuration not stated), the activation is -2.62% (inactive).
With `CSc1sc(C(=O)NNC(=O)c2ccc(Cl)cc2)c2c1C=CCC2`, the activation is -2.13% (inactive).
The figure for `CNC(=O)c1[nH]cnc1C(=O)N[C@@H](CC(C)C)C(=O)OCc1ccccc1` is 48% (active); for `C=CCn1c(SCn2nnc3ccccc3c2=O)nnc1-c1ccc(Cl)cc1` it is -1.29% (inactive); for `CC1CCCC(NC(=O)COC(=O)[C@@H]2CC(O)CN2S(=O)(=O)c2ccc3c(c2)OCCO3)C1C` (some centres not stated) it is -1.06% (inactive).
Take `CCn1c(CNC(=O)c2ccc(OC)c(OC)c2)nnc1SCC(=O)Nc1ccccc1`: the activation was -2.38% (inactive).
Take `CCOc1ccc(-c2nnc(-c3ccco3)o2)cc1`: the activation is -1% (inactive).
Take `COc1ccccc1CNC(=O)CNC(=O)c1cn(-c2ccccc2OC)c(=O)c2ccccc12`: the activation is -1.82% (inactive).
`O=C(CSc1nnc(Nc2ccccc2)s1)Nc1cccnc1Cl`: the activation was -0.71% (inactive).
To `O=C(CSc1ccc(-c2ccc(F)cc2)nn1)Nc1ccc2c(c1)OCCO2` belongs -1.49% (inactive).
